Common to all, as to conditions: mRNA level, 48 h; actives raise or lower the signal
Read-out in assay [1]: matrix metalloproteinase-10 (MMP10), MMP10 (gene 4319)
Description: LTEA_HepaRG_MMP10: Life Technologies and Expression Analysis (LTEA) Assay for matrix metalloproteinase-10 (MMP10) using HepaRG (AID 2283517). The method, boiled down:
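In differentiated HepaRG cultures kept in 0.5% DMSO, test chemicals act for 48 h over an eight-point range with a top dose of 100 uM. Expression is then quantified by TaqMan RT-PCR against ACTB, GAPDH and POLR2A.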

Read-out in another assay: MYC, MYC (gene 4609)
As to the kind of experiment: LTEA_HepaRG_MYC: Life Technologies and Expression Analysis (LTEA) Assay for MYC using HepaRG (AID 2283518). The method, boiled down:
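qRT-PCR read-out of MYC transcript (Fluidigm TaqMan, housekeeping-normalized) after 48 h chemical exposure of HepaRG cells; eight concentrations, top 100 uM, half-log steps. Bidirectional curve fitting against 0.5% DMSO vehicle baseline.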

Read-out in assay [2]: matrix metalloproteinase-3 (MMP3), MMP3 (gene 4314)
As to the kind of experiment: LTEA_HepaRG_MMP3: Life Technologies and Expression Analysis (LTEA) Assay for matrix metalloproteinase-3 (MMP3) using HepaRG (AID 2283519). The method, boiled down:
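Human liver HepaRG cultures received chemicals (top concentration 100 uM, 0.5% DMSO) for 48 h in duplicate. MMP3 mRNA induction or loss was then assessed via TaqMan qRT-PCR with housekeeping-gene normalisation.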

Read-out in assay [3]: Paternally Expressed 10 (PEG10), PEG10 (gene 23089)
Description: LTEA_HepaRG_PEG10: Life Technologies and Expression Analysis (LTEA) Assay for Paternally Expressed 10 (PEG10) using HepaRG (AID 2283520). The method, boiled down:
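PEG10 transcript measured by Fluidigm qRT-PCR, normalized to three housekeeping genes, in HepaRG cells treated 48 h (highest 100 uM, half-log steps, 0.5% DMSO vehicle). Cells plated 48 h before switching to serum-free induction medium.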

Read-out in assay [4]: Nuclear factor NF-kappa-B p105 subunit (Homo sapiens) (UniProt P19838)
Description: LTEA_HepaRG_NFKB1: Life Technologies and Expression Analysis (LTEA) Assay for Nuclear Factor Kappa B Subunit 1 (NFKB1) using HepaRG (AID 2283521).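 Note: TaqMan qRT-PCR transcript normalised to ACTB GAPDH and POLR2A housekeeping genes.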 In a few lines: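 Differentiated human HepaRG cells in serum-free induction medium with 0.5% DMSO were exposed for 48 h to eight half-log concentrations, top 100 uM, in duplicate. NFKB1 mRNA measured by Fluidigm TaqMan qRT-PCR, normalised to ACTB, GAPDH and POLR2A; bidirectional fit versus DMSO.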

Read-out in assay [5]: Protein phosphatase 2A (PPP2R4), PTPA (gene 5524)
As to the kind of experiment: LTEA_HepaRG_PPP2R4: Life Technologies and Expression Analysis (LTEA) Assay for Protein phosphatase 2A (PPP2R4) using HepaRG (AID 2283522). In a few lines: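 Expression was quantified by Fluidigm qRT-PCR normalised to three housekeeping genes after 48 h treatment. Human HepaRG cells received an 8-point series from 100 µM downward by half-logs, in duplicate with 0.5% DMSO vehicle and 1 mM phenobarbital as induction control.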

Read-out in assay [6]: solute carrier (SLC22A1), SLC22A1 (gene 6580)
As to the kind of experiment: LTEA_HepaRG_SLC22A1: Life Technologies and Expression Analysis (LTEA) Assay for solute carrier (SLC22A1) using HepaRG (AID 2283524). In a few lines: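 Transcript induction or suppression of SLC22A1 in human HepaRG cultures is scored after 48 h chemical treatment, with DMSO (0.5%) as baseline for bidirectional fitting. Concentrations span eight half-log points topping at 100 uM.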

Read-out in assay [7]: Pyruvate Dehydrogenase Kinase 4 (PDK4), PDK4 (gene 5166)
As to the kind of experiment: LTEA_HepaRG_PDK4: Life Technologies and Expression Analysis (LTEA) Assay for Pyruvate Dehydrogenase Kinase 4 (PDK4) using HepaRG (AID 2283525). The method, boiled down:
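Eight-point, half-log concentration series (max 100 uM, 0.5% DMSO) applied to differentiated HepaRG cells for 48 h in duplicate. Endpoint: PDK4 mRNA induction or repression by qRT-PCR against DMSO baseline.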

Read-out in assay [8]: NAD(P)H dehydrogenase [quinone] 1 (NQO1), NQO1 (gene 1728)
Description: LTEA_HepaRG_NQO1: Life Technologies and Expression Analysis (LTEA) Assay for NAD(P)H dehydrogenase [quinone] 1 (NQO1) using HepaRG (AID 2283526). In a few lines:
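NQO1 transcript induction or loss measured by TaqMan qRT-PCR, referenced to three housekeeping genes and fitted bidirectionally against 0.5% DMSO. HepaRG cultures exposed 48 h, duplicate, eight-point half-log series, top 100 uM.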

Read-out in assay [9]: Nuclear factor erythroid 2-related factor 2 (Homo sapiens) (UniProt Q16236)
As to the kind of experiment: LTEA_HepaRG_NFE2L2: Life Technologies and Expression Analysis (LTEA) Assay for Nuclear factor erythroid 2-related factor 2 (NFE2L2) Transcription Factor using HepaRG (AID 2283527).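 Note: TaqMan qRT-PCR transcript level normalised to ACTB GAPDH and POLR2A housekeeping genes.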 The method, boiled down: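 Human liver HepaRG line treated in duplicate for 48 h with an eight-point series topping at 100 uM. Gene expression of NFE2L2 by qRT-PCR, bidirectionally fitted against the vehicle control.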

Read-out in assay [10]: succinate dehydrogenase complex iron sulfur subunit B (SDHB), SDHB (gene 6390)
As to the kind of experiment: LTEA_HepaRG_SDHB: Life Technologies and Expression Analysis (LTEA) Assay for succinate dehydrogenase complex iron sulfur subunit B (SDHB) using HepaRG (AID 2283528). The method, boiled down:
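HepaRG cells (~100,000/well, plated 48 h) exposed in duplicate for 48 h in serum-free induction medium to 8-point half-log series from 100 uM in 0.5% DMSO; mRNA by qRT-PCR normalised to ACTB, GAPDH, POLR2A; bidirectional fit versus DMSO.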

Read-out in assay [11]: Signal transducer and activator of transcription 3 (Homo sapiens) (UniProt P40763)
Description: LTEA_HepaRG_STAT3: Life Technologies and Expression Analysis (LTEA) Assay for Signal transducer and activator of transcription (STAT3) using HepaRG (AID 2283529). The method, boiled down:
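In this transcriptional endpoint, HepaRG cultures receive test chemicals at up to 100 uM for 48 h, tested in duplicate. STAT3 mRNA is normalized to ACTB, GAPDH and POLR2A.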

Read-out in assay [12]: solute carrier (SLCO1B1), SLCO1B1 (gene 10599)
As to the kind of experiment: LTEA_HepaRG_SLCO1B1: Life Technologies and Expression Analysis (LTEA) Assay for solute carrier (SLCO1B1) using HepaRG (AID 2283530). In a few lines:
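SLCO1B1 transcript read by qRT-PCR (Fluidigm arrays), normalized to three housekeeping genes, after 48 h chemical exposure of HepaRG cells; bidirectional concentration-response fitting versus 0.5% DMSO baseline. Eight-point half-log series, maximum 100 uM.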

Read-out in assay [13]: sulfotransferase 2A1 (SULT2A1), SULT2A1 (gene 6822)
As to the kind of experiment: LTEA_HepaRG_SULT2A1: Life Technologies and Expression Analysis (LTEA) Assay for sulfotransferase 2A1 (SULT2A1) using HepaRG (AID 2283531). In a few lines:
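HepaRG, 48 h chemical exposure, 8-pt half-log curve from 100 uM in 0.5% DMSO, duplicates. Readout: TaqMan qRT-PCR of SULT2A1 mRNA, housekeeping-normalized. Bidirectional fit vs DMSO baseline.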

Read-out in assay [14]: Transforming Growth Factor (TGFA), TGFA (gene 7039)
As to the kind of experiment: LTEA_HepaRG_TGFA: Life Technologies and Expression Analysis (LTEA) Assay for Transforming Growth Factor (TGFA) using HepaRG (AID 2283532). In a few lines:
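Gene expression of TGFA was quantified by qRT-PCR after human HepaRG cells were treated for 48 h with test chemicals (eight concentrations, highest 100 uM, 0.5% DMSO). Activity in either direction was fitted relative to DMSO.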

Read-out in assay [15]: Transforming Growth Factor (TGFB1), TGFB1 (gene 7040)
As to the kind of experiment: LTEA_HepaRG_TGFB1: Life Technologies and Expression Analysis (LTEA) Assay for Transforming Growth Factor (TGFB1) Transporter using HepaRG (AID 2283533). In a few lines:
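qRT-PCR readout of TGFB1 transcript in HepaRG lysates, normalized to three housekeeping genes; gain or loss of signal fitted relative to 0.5% DMSO vehicle. Exposure: 48 h, 8-point curve from 100 uM, duplicate wells.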

Read-out in another assay: TIMP1, TIMP1 (gene 7076)
Description: LTEA_HepaRG_TIMP1: Life Technologies and Expression Analysis (LTEA) Assay for TIMP1 using HepaRG (AID 2283534).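 For outcome: TaqMan qRT-PCR signal normalized to ACTB GAPDH and POLR2A housekeeping genes.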 The method, boiled down: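 HepaRG, 48 h exposure, 8-pt half-log series from 100 uM in 0.5% DMSO, duplicates; TIMP1 transcript by Fluidigm qRT-PCR, housekeeping-normalized; bidirectional curve fit vs DMSO baseline.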

Read-out in assay [16]: Tumor necrosis factor receptor 1 (TNFRSF1A), TNFRSF1A (gene 7132)
As to the kind of experiment: LTEA_HepaRG_TNFRSF1A: Life Technologies and Expression Analysis (LTEA) Assay for Tumor necrosis factor receptor 1 (TNFRSF1A) using HepaRG (AID 2283535). In a few lines:
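HepaRG, 48 h plating then 48 h chemical exposure, serum-free induction media; 8-pt CRC from 100 uM, half-log, 0.5% DMSO vehicle, duplicates. Readout: TaqMan qRT-PCR (Fluidigm), housekeeping-gene normalized; bidirectional fit vs DMSO.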

Read-out in assay [17]: Thyroid Hormone Responsive (THRSP), THRSP (gene 7069)
As to the kind of experiment: LTEA_HepaRG_THRSP: Life Technologies and Expression Analysis (LTEA) Assay for Thyroid Hormone Responsive (THRSP) using HepaRG (AID 2283536). In a few lines:
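Cell model: human HepaRG, approx. 100,000 cells/well, 0.5% DMSO vehicle. Exposure lasts 48 h; phenobarbital 1 mM serves as induction positive control. Gene expression is measured by qRT-PCR against three endogenous control genes.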

Each structure is given as a SMILES string. The source made the active and inactive calls. Rule for the calls: active = hit-call score of the fitted dose curve at least 0.9, where 1 is the maximum; inactive = score below 0.9.

Chain of Nuclear factor NF-kappa-B p105 subunit (Homo sapiens) (P19838 whole entry, looked up): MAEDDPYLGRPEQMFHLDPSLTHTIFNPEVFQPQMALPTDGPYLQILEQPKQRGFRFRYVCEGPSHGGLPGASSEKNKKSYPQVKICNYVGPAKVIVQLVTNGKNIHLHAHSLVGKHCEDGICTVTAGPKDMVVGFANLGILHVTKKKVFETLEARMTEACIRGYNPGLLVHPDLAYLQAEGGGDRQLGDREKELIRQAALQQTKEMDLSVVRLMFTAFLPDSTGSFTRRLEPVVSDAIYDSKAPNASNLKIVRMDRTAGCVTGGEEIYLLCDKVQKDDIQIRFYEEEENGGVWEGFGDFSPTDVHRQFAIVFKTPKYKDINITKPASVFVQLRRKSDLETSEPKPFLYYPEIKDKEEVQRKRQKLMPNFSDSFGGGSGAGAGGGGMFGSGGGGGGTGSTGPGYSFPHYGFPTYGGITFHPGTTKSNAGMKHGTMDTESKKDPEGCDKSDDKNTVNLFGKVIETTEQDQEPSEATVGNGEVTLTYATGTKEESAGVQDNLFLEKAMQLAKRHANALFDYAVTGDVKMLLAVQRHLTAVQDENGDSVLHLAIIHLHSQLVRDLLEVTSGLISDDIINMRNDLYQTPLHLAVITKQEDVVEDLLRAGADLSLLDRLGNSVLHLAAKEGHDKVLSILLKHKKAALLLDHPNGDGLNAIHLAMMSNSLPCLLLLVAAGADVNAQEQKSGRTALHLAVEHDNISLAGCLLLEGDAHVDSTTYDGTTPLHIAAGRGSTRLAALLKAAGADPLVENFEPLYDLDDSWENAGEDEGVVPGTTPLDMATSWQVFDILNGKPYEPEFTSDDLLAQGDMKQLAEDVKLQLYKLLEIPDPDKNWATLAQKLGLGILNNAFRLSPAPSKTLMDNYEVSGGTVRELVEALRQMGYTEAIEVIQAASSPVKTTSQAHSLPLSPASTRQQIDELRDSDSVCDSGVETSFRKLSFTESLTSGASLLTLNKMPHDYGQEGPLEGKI
Chain of Nuclear factor erythroid 2-related factor 2 (Homo sapiens) (Q16236 whole entry, looked up): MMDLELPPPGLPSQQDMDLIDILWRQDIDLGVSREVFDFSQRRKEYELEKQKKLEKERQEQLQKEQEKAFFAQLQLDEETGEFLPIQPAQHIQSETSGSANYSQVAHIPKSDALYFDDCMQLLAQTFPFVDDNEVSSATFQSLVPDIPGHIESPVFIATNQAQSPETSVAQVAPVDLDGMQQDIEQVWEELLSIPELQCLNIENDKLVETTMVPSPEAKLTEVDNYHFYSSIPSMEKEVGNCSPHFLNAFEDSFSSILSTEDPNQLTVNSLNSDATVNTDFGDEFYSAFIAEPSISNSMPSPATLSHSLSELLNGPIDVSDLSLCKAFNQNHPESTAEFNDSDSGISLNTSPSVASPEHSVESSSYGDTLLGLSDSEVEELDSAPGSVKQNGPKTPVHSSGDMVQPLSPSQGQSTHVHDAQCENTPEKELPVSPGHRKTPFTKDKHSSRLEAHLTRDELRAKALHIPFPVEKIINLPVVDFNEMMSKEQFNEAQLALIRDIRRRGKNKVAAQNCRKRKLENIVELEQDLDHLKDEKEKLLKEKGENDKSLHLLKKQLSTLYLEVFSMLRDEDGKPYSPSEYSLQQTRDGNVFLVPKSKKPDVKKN
Chain of Signal transducer and activator of transcription 3 (Homo sapiens) (P40763 whole entry, looked up): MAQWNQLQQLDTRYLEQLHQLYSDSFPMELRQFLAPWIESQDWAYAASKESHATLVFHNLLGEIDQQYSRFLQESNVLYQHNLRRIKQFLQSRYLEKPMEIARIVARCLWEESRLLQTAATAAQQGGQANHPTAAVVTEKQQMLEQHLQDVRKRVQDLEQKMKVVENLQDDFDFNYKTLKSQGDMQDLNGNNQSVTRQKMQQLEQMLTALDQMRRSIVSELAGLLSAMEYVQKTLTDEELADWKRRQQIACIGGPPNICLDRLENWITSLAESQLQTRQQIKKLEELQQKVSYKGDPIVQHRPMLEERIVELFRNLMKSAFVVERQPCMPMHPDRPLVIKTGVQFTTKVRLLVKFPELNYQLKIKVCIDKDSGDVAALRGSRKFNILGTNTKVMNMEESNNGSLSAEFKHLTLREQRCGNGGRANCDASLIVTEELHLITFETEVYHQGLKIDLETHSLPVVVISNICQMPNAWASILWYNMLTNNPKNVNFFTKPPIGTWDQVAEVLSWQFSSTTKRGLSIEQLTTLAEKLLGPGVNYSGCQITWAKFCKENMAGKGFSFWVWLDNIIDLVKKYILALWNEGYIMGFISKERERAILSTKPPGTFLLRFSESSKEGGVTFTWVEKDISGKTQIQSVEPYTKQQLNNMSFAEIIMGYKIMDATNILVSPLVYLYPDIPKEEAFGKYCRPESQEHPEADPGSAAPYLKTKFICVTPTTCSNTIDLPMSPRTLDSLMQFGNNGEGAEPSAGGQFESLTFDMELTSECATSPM

As for `CC1(C)CC(N=C=O)CC(C)(CN=C=O)C1` (stereo unspecified), the outcome in [1] is “inactive”; in the assay with MYC, MYC (gene 4609), “inactive”; in [2], “inactive”; in assay [3], “inactive”; in assay [4], “inactive”; in assay [5], “inactive”. Besides, the call in [6], in [7], in [8], in assay [9], in assay [10] and in [11] was inactive. Besides, the outcome was “inactive” in assay [12]; “inactive” in [13]; “inactive” in assay [14]; “inactive” in assay [15]; “inactive” in the assay with TIMP1, TIMP1 (gene 7076); “inactive” in assay [16]. The result in assay [17] was inactive.
`Cc1cccc(C)c1O`: the outcome in assay [1] is “inactive”; in the assay with MYC, MYC (gene 4609), “inactive”; in assay [2], “inactive”; in assay [3] it was “inactive”; in assay [4] it was “inactive”; in assay [5] it was “inactive”. The call in [6], in [7], in [8], in assay [9], in assay [10] and in assay [11] was inactive. Also, the outcome in assay [12] was “inactive”; in assay [13] it was “inactive”; in assay [14], “inactive”; in assay [15], “inactive”; with TIMP1, TIMP1 (gene 7076), “inactive”; in [16] it was “inactive”. In addition, in assay [17], the result was inactive.
Consider `CCCCCC(=O)O`, for which the outcome in [1] is “inactive”; with MYC, MYC (gene 4609), “inactive”; in [2], “inactive”; in assay [3] it was “inactive”; in assay [4] it was “inactive”; in assay [5], “inactive”. The compound was called inactive in [6], in assay [7], in assay [8], in assay [9], in assay [10] and in assay [11]. The outcome in assay [12] was “inactive”; in [13], “inactive”; in assay [14], “inactive”; in assay [15] it was “inactive”; in the assay with TIMP1, TIMP1 (gene 7076), “inactive”; in assay [16], “inactive”. Also, in assay [17], the compound was called inactive.
As for `CCCCCCCCCCO`, the outcome in assay [1] was “inactive”; in the assay with MYC, MYC (gene 4609), “inactive”; in assay [2], “inactive”; in assay [3] it was “inactive”; in [4], “inactive”; in [5], “inactive”. Besides, the outcome in assay [6], in [7], in [8], in [9], in [10] and in [11] was inactive. For the same compound, the outcome in assay [12], in [13], in [14], in assay [15], in assay [16] and in assay [17] was inactive. Further, the concentration at half-maximal activity (AC50) with TIMP1, TIMP1 (gene 7076) was 12.2 µM (active).

One may read the AC50 as the concentration giving half of the maximal activity seen.

Source of the values: PubChem BioAssay (EPA / NIEHS).
